67 sequences from PubChem BioAssay AID1159506 (National Center for Advancing Translational Sciences (NCATS), 2015) can be followed below.

Whole data set: some 59,000 sequences, median the read-out near -0.00055, cut for the lowest 2% near -2. This excerpt belongs to a sample that is enriched for the lowest values.

This experiment is described as follows: Identification of proteins required for the processing of the EWS-FLI1 nascent transcript.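 Note: robust z of luciferase light less the median z of siRNAs with the same seed.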 Particulars: TC32 Ewing sarcoma NR0B1-luc vs CMV-luc (EWS-FLI1 target promoter against control promoter), 48 h; screened at 20 nM (by protocol). A digest of the protocol:
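Readout: OneGlo luminescence, 48 h post-transfection, TC32-NR0B1-luc vs TC32-CMV-luc in parallel. siRNA 20 nM final, RNAiMax lipid, 600 cells/well; z-score-MAD transformed, then seed-adjusted.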
UGCUUGCGAACAAACAGCC against SCD5 came in with a seed-corrected z-score of 0.624.
In the case of UGACAUUCCAAGGUUGUAG against TAS2R60, the seed-corrected z-score was 0.323.
In the case of AGACCAUCCCACGAAAUGC against PEBP1, the seed-corrected z-score was -1.22.
In turn, UCUCUUUUAGGUGGUUUGG against RNPS1P1 yielded a seed-corrected z-score of -2.12.
With UCAACAUUAGGUUUCUUAG against TAF9B, the seed-corrected z-score was 0.431.
Sequence AACAGGCUCAGGGAUAUUG against MORN2 registered a seed-corrected z-score of -1.84.
UCAUGUACGGCCUCUUCCC against CCDC8: the seed-corrected z-score is 0.173.
UGACUAUUAGGUCUUUAGC against BCAT1 gave a seed-corrected z-score of -0.111.
Turning to UCCAGUAGUAGUCUUCCAG against MAF, the seed-corrected z-score is -2.92.
AUAGGGUAUAGCUCCAGUC against CIART returned a seed-corrected z-score of 1.2.
For the sequence UUGUUGUCCAUAAUUGUCC against RNF8, the seed-corrected z-score was 1.95.
In the case of AGAGAUCCCGUGUAUGACC against SLC30A2, the seed-corrected z-score was determined as -0.311.
Regarding UUUCAUCUCACCUUUAUUG against RPL23P5, the seed-corrected z-score was -2.17.
For UAUGGAAAAAUUAAUCUGU against RAC1, the seed-corrected z-score was determined as -0.118.
For the sequence UCAUUGAUUAGGUGGAUGC against RRP9, the seed-corrected z-score was determined as -0.724.
Next, AACACGUUGCCUGUCUUUC against NUTM2A-AS1: 0.413; UGGUUGAUUAGUAAAGCAC against C10orf113: -0.339; UUUUCUGCAGCUUUAAGGG against IL17C: 1.34.
Next, UGCUCCAUCACAAAGGCGG against FN3K: 1.15; UUGAGUAAGAACUUUAUCC against SMAD1: -2.45; ACAUCCUUAAGAAAUAUGG against PLEKHA2: -0.563.
UCUUAGACCCUGGAGGUGG against TBRG4 showed a seed-corrected z-score of -0.178.
On to UCAUCUAAAAUCUCGGUAG against POLE, for which the seed-corrected z-score was -2.51.
On to AACGAAACAAACUUGGUCC against NGEF, for which the seed-corrected z-score came out at 0.943.
On to UUCAGGACGAUCUUGACAG against CHRDL2, for which the seed-corrected z-score was -0.237.
Regarding AACUGGACUGGAAUUGUUU against CXCR1, the seed-corrected z-score was -0.419.
Sequence ACAGGGUUAAAAUUGUCCG against M6PR yielded a seed-corrected z-score of -0.318.
Consider UUGCUUAUUCUCUCUCACG against CAAP1, for which the seed-corrected z-score was -3.02.
For UGCUGUUCAAGCGAAUGCC against DRG1, the seed-corrected z-score is 0.745.
In turn, UCUGCUCCAAUAAUCCGGC against ANKS6 showed a seed-corrected z-score of 0.347.
In turn, AUAGGUUCCUGUCUGUUGG against PYCRL showed a seed-corrected z-score of 0.415.
Sequence UAUAUGUCUUGAUUAUCCU against NMS had a seed-corrected z-score of 0.309.
Sequence UUUUUAACAGAGGUCUCCA against RAB42P1 returned a seed-corrected z-score of -0.18.
UCUUUAUCUAGAGGCAUUC against LOC728040 displayed a seed-corrected z-score of -2.35.
For the sequence UGCCGUUUCAUCUUGUACC against NKX2-4, the seed-corrected z-score was -2.69.
Next, UUAGAGUCAUGCAUGAGGG against MROH7: -0.225; UUUGAUUCCAUGUAGCUGU against MTCP1: 0.871.
Regarding UUGAGGAUACAGCACAGCC against SERPINI1, the seed-corrected z-score is -0.491.
For the sequence UGGUUGUUUAAGUCGACUG against USP33, the seed-corrected z-score is -2.43.
The value for AAUGAGUAAAAAGUGAAUU against HTN1 was -0.556; that for UCCAAGUUCACGAAGAUUU against MMD was 0.344; that for UGCUUGAGCAGAAUGACCG against DIO2 was -2.14.
Take UUCAGUUCGUAAUCUCUCU against FLOT1: the seed-corrected z-score was found to be 0.706.
Consider UUGUGGUCAAUGCCCUUGG against UBIAD1, for which the seed-corrected z-score was -0.444.
UUCGAUCACCAUAUACUCC against KCNA3 came in with a seed-corrected z-score of 0.36.
With UCUGCUUUGUCUCUCAGCC against FAM92A1, the seed-corrected z-score was -2.84.
As for UAUCAGACAAUUCAUCCGG against LONRF2, the seed-corrected z-score is -0.662.
For UUCCGUUUAAUUUCAACUG against BRCA2, the seed-corrected z-score was determined as 0.32.
UCAGGUACGACUUUCGAUA against C1orf109: the seed-corrected z-score was -1.21.
Turning to UAGAAUAAAAUACCGAAUG against SNRPD1, the seed-corrected z-score came out at -1.88.
Sequence AUGUGGGUAAAAACUUGCU against NGRN registered a seed-corrected z-score of -2.09.
Take AUCCGCAUCAGUAACAUUG against CASQ1: the seed-corrected z-score came out at -0.835.
With UGCAGAUGCGGAAAGCUGC against LOC388692, the seed-corrected z-score was 0.336.
The value for UAUGUUGUCACUAGUCAGC against PNPLA7 was -0.38; that for UGAGCCUUGAGUGCACUGG against LOC729047 was 0.713; that for UAUACGUAAUGAAAGUUUC against SNX7 was 0.211.
In turn, AAAAGGUAAACAGUGCUGG against HCAR1 yielded a seed-corrected z-score of -2.61.
Next, AUUCUUAAUCUUUACAUCC against BRDTP1: 0.809; UGCUUUAUUAUUAAUGGAC against PABPC3: -0.79; UUCACUCUCAAACUGGUCC against CNOT3: -0.499.
UGUUUAUUAGAAGUGACUC against FOLR2 had a seed-corrected z-score of -0.238.
Consider AAGAUAGUCAAGCAUGUGC against ELMO3, for which the seed-corrected z-score was 0.733.
AAACUUCCUAUUAUCGACC against SPRED2 showed a seed-corrected z-score of -0.704.
The value for AGAGCACUGAGUAGAAUGC against MFSD9 was -1.44; that for AUUGAGUAUCACGUCAUCC against TTLL4 was -2.43.
UAUAGAUGCGAAUCCUUUC against C17orf97 came in with a seed-corrected z-score of -0.421.
The value for AUAUGAUUAGGUAGGUUUG against GDPD2 was 0.805.
